Data: PubChem BioAssay (NCATS)
“And” between values parts separate entries of the source, which are not always exact repeats. Equal entries are not always repeated. Results filed as inconclusive are left out. Entries that show only a call come without a potency. The source made the active and inactive calls. Calls come from the whole dose curve; as a rule, active = well fitted curve in the direction sought with a large enough effect; inconclusive = small, poorly fitted or top-dose-only effect, or another doubt; inactive = no such curve, though single readings can be large; an effect the other way counts as inactive or inconclusive.

Legend:
[1] = qHTS of pediatric cancer cell lines to identify multiple opportunities for drug repurposing: Primary screen for A673 cells (AID 1347092); conditions: A673 Ewing sarcoma viability, CellTiter-Glo ATP luminescence, 48 h; series mostly up to 46 µM; note: nearly all actives have a fitted effect of over 45% in size
Summary of the method: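 A673 cells (500-1,000 cells/well) were treated 48 hours at 37 degrees C with compounds at 11-point (0.78 nM to 46 µM) or 8-point (0.59 nM to 46 µM) dilutions. Viability read by CellTiter-Glo luminescence; concentration-response curves fitted.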

[2] = qHTS of pediatric cancer cell lines to identify multiple opportunities for drug repurposing: Primary screen for SK-N-MC cells (AID 1347093); conditions: SK-N-MC viability, CellTiter-Glo luminescence, 48 h; series mostly up to 46 µM
Summary of the method: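 Metabolically active cells were quantified by ATP-dependent luminescence (CellTiter-Glo, 15 min at room temperature) following 48 h treatment. Cells had been plated at 500-1,000 per well and settled for 5 h beforehand.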

[3] = qHTS of pediatric cancer cell lines to identify multiple opportunities for drug repurposing: Primary screen for NB-EBc1 cells (AID 1347095); conditions: NB-EBc1 neuroblastoma viability, CellTiter-Glo luminescence, 48 h; series mostly up to 46 µM
Summary of the method: (§1)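 Following a 5-hour attachment period, cells at 500-1,000/well received compounds and were cultured for 48 hours. CellTiter-Glo was added and luminescence read to estimate viable, metabolically active cells.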

[4] = qHTS of pediatric cancer cell lines to identify multiple opportunities for drug repurposing: Primary screen for U-2 OS cells (AID 1347096); conditions: U-2 OS viability, CellTiter-Glo luminescence, 48 h; series mostly up to 46 µM; note: nearly all actives have a fitted effect of over 50% in size
Summary of the method: (§2)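 Cells (500-1,000/well) in growth media were settled 5 h at 37 degrees C, then given compounds for 48 h. Viability was read as CellTiter-Glo luminescence. Primary runs used MIPE at 11 points (0.78 nM-46 µM) and NPC at 8 points (0.59 nM-46 µM); follow-ups used 11 points.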

[5] = qHTS of pediatric cancer cell lines to identify multiple opportunities for drug repurposing: Primary screen for Saos-2 cells (AID 1347097); conditions: Saos-2 viability, CellTiter-Glo ATP luminescence, 48 h; series mostly up to 46 µM; note: nearly all actives have a fitted effect of over 40% in size
Summary of the method: as §1

[6] = qHTS of pediatric cancer cell lines to identify multiple opportunities for drug repurposing: Primary screen for SK-N-SH cells (AID 1347098); conditions: SK-N-SH viability, CellTiter-Glo luminescence, 48 h; series mostly up to 57 µM; note: nearly all actives have a fitted effect of over 65% in size
Summary of the method: (§3)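 Cells (500-1,000/well) rested 5 h, then received compounds for 48 h; metabolically active cells were measured by CellTiter-Glo luminescence. Final concentrations spanned up to 46 µM (MIPE, 11-point) or 0.59 nM-46 µM (NPC, 8-point) in primary screens, 11-point in follow-ups.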

[7] = qHTS of pediatric cancer cell lines to identify multiple opportunities for drug repurposing: Primary screen for NB1643 cells (AID 1347099); conditions: NB1643 neuroblastoma viability, CellTiter-Glo luminescence, 48 h; series mostly up to 46 µM; note: nearly all actives have a fitted effect of over 50% in size
Summary of the method: as §1

[8] = qHTS of pediatric cancer cell lines to identify multiple opportunities for drug repurposing: Primary screen for LAN-5 cells (AID 1347100); conditions: LAN-5 neuroblastoma viability, CellTiter-Glo luminescence, 48 h; series mostly up to 46 µM
Summary of the method: as §2

[9] = qHTS of pediatric cancer cell lines to identify multiple opportunities for drug repurposing: Primary screen for BT-12 cells (AID 1347101); conditions: BT-12 viability, CellTiter-Glo luminescence, 48 h; series mostly up to 57.3 µM; note: nearly all actives have a fitted effect of over 25% in size
Summary of the method: as §3

[10] = qHTS of pediatric cancer cell lines to identify multiple opportunities for drug repurposing: Primary screen for BT-37 cells (AID 1347094); conditions: BT-37 viability, CellTiter-Glo luminescence, 48 h; series mostly up to 57.3 µM
Summary of the method: as §1
Potency is the fitted concentration of half-maximal effect.

| Structure (SMILES) | Potency [1] | Potency [2] | Potency [3] | Potency [4] | Potency [5] | Potency [6] | Potency [7] | Potency [8] | Potency [9] | Potency [10] |
| --- | --- | --- | --- | --- | --- | --- | --- | --- | --- | --- |
| N#CC[C@H](C1CCCC1)n1cc(-c2ncnc3[nH]ccc23)cn1 | 23.5 µM (active) | 23.5 µM (active) | inactive | inactive | inactive | inactive | 14.8 µM (active) | 18.7 µM (active) | inactive |  |
| Fc1ccc(Cl)cc1-c1nc(Nc2ccncc2)c2nccnc2n1 | inactive | inactive | inactive | inactive |  | inactive | inactive | inactive | inactive |  |
| Cc1ccc(NC(=O)c2cccc(C(C)(C)C#N)c2)cc1Nc1ccc2ncn(C)c(=O)c2c1 | 14.8 µM (active) | 18.7 µM (active) |  |  |  | 24.1 µM (active) | 18.7 µM (active) |  |  |  |
| CN1CCN(CCCN2c3ccccc3Sc3ccc(C(F)(F)F)cc32)CC1 | 21.1 µM (active) and 296 nM (active) | 1.05 µM (active) |  | inactive | 18.7 µM (active) | 12.2 µM (active) and 7.64 µM (active) | 3.32 µM (active) | 16.6 µM (active) | 24.6 µM (active) and 21.7 µM (active) |  |
| CCN(CC)CCCC(C)Nc1ccnc2cc(Cl)ccc12 (centres undefined) | 2.96 µM (active) | 0.0372 µM (active) | inactive | inactive |  |  | 1.48 µM (active) |  | 3.43 µM (active) |  |
| CCc1cncnc1N1CCN(Cc2nc3ccc(C(F)(F)F)cc3[nH]2)CC1 | 29.6 µM (active) | 23.5 µM (active) |  | inactive |  |  |  |  | 12.2 µM (active) |  |
| COc1ccccc1-c1cccc(-c2c(O)c3cc(C#N)c(Cl)cc3[nH]c2=O)c1 | inactive | 34 µM (active) |  | inactive |  | inactive | inactive | inactive |  |  |
| CCn1c(-c2nonc2N)nc2c(C#CC(C)(C)O)ncc(OC[C@H]3CCCNC3)c21 | 11.8 µM (active) | 0.469 µM (active) | 18.7 µM (active) | inactive |  |  | 18.7 µM (active) | 5.26 µM (active) | inactive |  |
| CCOc1ccn(-c2ccc(F)cc2)c(=O)c1C(=O)Nc1ccc(Oc2ccnc(N)c2Cl)c(F)c1 | 18.7 µM (active) | 13.2 µM (active) |  | inactive |  |  |  | 7.43 µM (active) |  |  |
| CCCS(=O)(=O)Nc1ccc(F)c(C(=O)c2c[nH]c3ncc(Cl)cc23)c1F | 18.7 µM (active) | 4.18 µM (active) |  |  |  | 19.2 µM (active) | 20.9 µM (active) |  |  |  |
| OC[C@H](Cc1ccccc1)Nc1nc(Oc2ccc3c(c2)CCC3)nc2c1ncn2Cc1ccc(-c2ccccc2)cc1 | inactive | 1.87 µM (active) |  | inactive |  | inactive |  | inactive |  |  |
| C[C@]1(c2nc3c(C(N)=O)cccc3[nH]2)CCCN1 | 14.8 µM (active) | 1.18 µM (active) |  | inactive | 20.9 µM (active) |  | 9.35 µM (active) |  |  |  |
| CCCS(=O)(=O)Nc1ccc(F)c(C(=O)c2c[nH]c3ncc(-c4ccc(Cl)cc4)cc23)c1F | 9.35 µM (active) | 10.5 µM (active) |  |  |  | 4.82 µM (active) | 3.32 µM (active) | 20.9 µM (active) |  |  |
| S=C(NCc1ccc2c(c1)OCO2)N1CCN(c2ncnc3c2oc2ccccc23)CC1 | 1.71 µM (active) | 4.29 µM (active) |  |  |  | inactive | 8.55 µM (active) | 30.3 µM (active) |  |  |
| O=C(NOC[C@H](O)CO)c1ccc(F)c(F)c1Nc1ccc(I)cc1F | 5.9 µM (active) | 0.0469 µM (active) |  |  |  | 0.341 µM (active) |  |  |  |  |
| C[C@H](NC(=O)Cc1cc(F)cc(F)c1)C(=O)N[C@@H]1C(=O)N(C)c2ccccc2-c2ccccc21 | 7.43 µM (active) | 5.26 µM (active) | inactive | inactive |  | 12.1 µM (active) | 6.62 µM (active) | inactive | inactive |  |
| CCOc1ccc(Cc2cc([C@@H]3O[C@H](CO)[C@@H](O)[C@H](O)[C@@H]3O)ccc2Cl)cc1 | 23.5 µM (active) | 20.9 µM (active) |  | inactive |  |  | inactive |  |  |  |
| CCC(=O)N[C@H]1CC[C@H](C(=O)N(C)c2ccc(-c3nc4ccccc4o3)cc2)C1 | 3.72 µM (active) | 0.833 µM (active) | inactive | inactive |  | 0.961 µM (active) | 1.66 µM (active) |  |  |  |

| Structure (SMILES) | Potency [1] | Potency [2] | Potency [3] | Potency [4] | Potency [5] | Potency [6] | Potency [7] | Potency [8] | Potency [9] | Potency [10] |
| --- | --- | --- | --- | --- | --- | --- | --- | --- | --- | --- |
| CCC(C)(C)C(=O)O[C@H]1C[C@@H](C)C=C2C=C[C@H](C)[C@H](CC[C@@H]3C[C@@H](O)CC(=O)O3)[C@H]21 | 10.6 µM (active) | 33.2 µM (active) |  | 18.7 µM (active) |  | 7.7 µM (active) and 21.5 µM (active) |  | inactive | 1.38 µM (active) and 1.93 µM (active) |  |
| Cn1cc(-c2ccc3nnc(C(F)(F)c4ccc5ncccc5c4)n3n2)cn1 | inactive | inactive |  | inactive |  |  | inactive |  |  |  |
| C#Cc1cccc(Nc2ncnc3cc(OCCOC)c(OCCOC)cc23)c1 |  | 1.05 µM (active) and 7.5 µM (active) |  | inactive | 16.6 µM (active) |  | 5.9 µM (active) |  | 24.3 µM (active) | 19.3 µM (active) and 11 µM (active) |
| COCCNCCCn1c(C(=O)CF)c(-c2ccc(C)cc2)c2c(N)ncnc21 | 23.5 µM (active) |  | inactive | inactive |  |  |  | inactive | inactive | inactive |
| COc1ccc([C@@H]2CC(=O)c3c(O)cc(O[C@@H]4O[C@H](CO[C@@H]5O[C@@H](C)[C@H](O)[C@@H](O)[C@@H]5O)[C@@H](O)[C@H](O)[C@@H]4O)cc3O2)cc1O |  | 16.6 µM (active) |  | inactive | inactive | inactive | inactive | inactive | inactive | inactive |
| COc1ccc(CC2=NN3C([C@@H](CCc4ccccc4)[C@@H](C)O)=NC(C)C3C(=O)N2)cc1OC (some centres undefined) | inactive |  | inactive | inactive | inactive |  |  | inactive | inactive | inactive |
| Cc1cc2c(F)c(Oc3ncnn4cc(OC[C@@H](C)O)c(C)c34)ccc2[nH]1 |  | 0.264 µM (active) | 13.2 µM (active) |  |  | 24.1 µM (active) |  | 20.9 µM (active) |  | 27.3 µM (active) |
| O=C1CCCC2=C1C(c1[nH]ncc1Cl)N=C(Nc1nc3ccccc3o1)N2 (centres undefined) | inactive |  |  | inactive |  |  |  | inactive |  | inactive |
| CCOC(=O)N1CCC(=C2c3ccc(Cl)cc3CCc3cccnc32)CC1 | 23.5 µM (active) and 26.6 µM (active) |  | 20.9 µM (active) | inactive |  | 30.7 µM (active) |  |  |  |  |
| O=C(C=Cc1ccc(/C=C/C(=O)Nc2ccc(C3=NCCN3)cc2)cc1)Nc1ccc(C2=NCCN2)cc1 | inactive |  | inactive | inactive | inactive | inactive | inactive | inactive | inactive | inactive |
| Cn1c(=O)c(F)c(Nc2ccc(I)cc2F)c2c(=O)n(C[C@@H](O)CO)cnc21 | inactive |  |  | 5.9 µM (active) |  | 6.81 µM (active) |  |  |  |  |
| CCCc1nn(C)c2c(=O)[nH]c(-c3cc(S(=O)(=O)N4CCN(C)CC4)ccc3OCC)nc12 | inactive |  | inactive | inactive | inactive | inactive |  | inactive |  | inactive |
| OC(CN1CCC(Cc2ccc(F)cc2)CC1)c1ccc(Cl)cc1 (centres undefined) | inactive |  |  | inactive | inactive |  |  | inactive | inactive | inactive |
| CS(=O)(=O)c1ccc(C(=O)Nc2ccc(Cl)c(-c3ccccn3)c2)c(Cl)c1 |  | 2.64 µM (active) | inactive | inactive |  | inactive |  | inactive |  | inactive |
| O=S(=O)(N=Cc1c(O)ccc2ccccc12)c1cccs1 |  | 9.35 µM (active) |  | inactive | 18.7 µM (active) | inactive |  | inactive |  | inactive |
| Cc1[nH]c(=O)c(C#N)cc1-c1ccncc1 | inactive |  |  | inactive | inactive | inactive |  | inactive | inactive | inactive |
| COc1ccccc1[C@H](c1cccc2ccccc12)[C@@](C)(C#N)C(=O)N1CCC(c2cccc(C(F)(F)F)c2)CC1 |  | 1.18 µM (active) | 6.62 µM (active) |  |  | 19.2 µM (active) |  |  |  | 17.2 µM (active) |
